Measurements reported in PubChem BioAssay (NCATS).
Results filed as inconclusive are left out. Active and inactive are the calls of the source. Calls follow the shape of the dose curve; as a rule, active = well fitted inhibition curve with a large enough effect; inconclusive = small, poorly fitted or top-dose-only effect; inactive = flat fitted curve, though single readings scatter. Numbered stars: 1 amine (or outer) side, 2 acyl side, 3 side chain; on linkers, the order of the positions; unused ones are H or OH. Bridge positions count the residues as written; N and C are the ends. Square brackets hold non-standard residues; d marks the D form. Peptide text beside a SMILES is read from it. I, II: the chains in the order shown. Actinocin(9to1) = Cc1c2oc3c(C)ccc(C(=O)[*:1])c3nc-2c(C(=O)[*:2])c(N)c1=O; NMeV = CN[C@H](C(=O)O)C(C)C; Sar = CNCC(=O)O

What was measured:
Test in all cases: qHTS profiling for inhibitors of Plasmodium falciparum proliferation (AID 504749); also: nearly all actives have a fitted effect of over 60% in size
Settings in all cases: P. falciparum in erythrocytes, SYBR Green DNA, 72 h; series mostly up to 28.7 µM
CP256 = tested on: CP256
In short: (§1)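 SYBR Green fluorescence of parasite DNA, read after lysis and overnight dark incubation, measured growth over 72 h in erythrocyte culture at 0.3% parasitemia and 2.5% hematocrit. Data normalised to DMSO and 0.29 uM artemisinin, with plate-drift correction.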

CP260 = tested on: CP260
In short: as §1

CP262 = tested on: CP262
In short: as §1

CP265 = tested on: CP265
In short: as §1

CP266 = tested on: CP266
In short: as §1

CP269 = tested on: CP269
In short: as §1

CP286 = tested on: CP286
In short: as §1

CP315 = tested on: CP315
In short: as §1

CP329 = tested on: CP329
In short: as §1

CP335 = tested on: CP335
In short: as §1

DFO2036 = tested on: DFO2036
In short: as §1

DIV30 = tested on: DIV30
In short: as §1

Dd2 = tested on: Dd2
In short: as §1

CP268 = tested on: CP268
In short: as §1

CP297 = tested on: CP297
In short: as §1

CP305 = tested on: CP305
In short: as §1

CP325 = tested on: CP325
In short: as §1

CP291 = tested on: CP291
In short: as §1

DIV14 = tested on: DIV14
In short: as §1

DIV17 = tested on: DIV17
In short: as §1

Measured: Potency
Potency is read from the fitted curve at half-maximal effect.

CC(O)(P(=O)(O)O)P(=O)(O)O
not listed: CP268 | CP297 | CP305 | CP325 | CP291 | DIV14 | DIV17
inactive: all other assays above

O=S1(=O)c2cccc3cccc(c23)N1CCCN1CCN(c2ccc(F)cc2)CC1
not listed: CP291 | DIV14 | DIV17
inactive: all other assays above

O=C(OCCOCCO)c1ccccc1Nc1cccc(C(F)(F)F)c1
not listed: CP266
inactive: all other assays above

CCN(CC)C(=O)/C(C#N)=C/c1cc(O)c(O)c([N+](=O)[O-])c1
active: Dd2 0.447 µM
not listed: CP286
inactive: all other assays above

CC(=O)Oc1ccc(C(=C2CCCCC2)c2ccc(OC(C)=O)cc2)cc1
not listed: CP260
inactive: all other assays above

O=C(N/N=C/c1ccccc1O)c1ccncc1
active: CP256 11.2 µM | CP260 5.01 µM | CP286 5.01 µM | CP335 6.01 µM | DFO2036 7.94 µM | Dd2 11.2 µM
inactive: CP297

COc1cccc2c1C(=O)c1c(O)c3c(c(O)c1C2=O)C[C@@](O)(C(C)=O)C[C@@H]3O[C@H]1C[C@H](N)[C@H](O)[C@H](C)O1
active: CP256 1 µM | CP260 1.12 µM | CP265 2 µM | CP266 8.49 µM | CP268 6.01 µM | CP269 4.78 µM | CP286 2 µM | CP291 5.36 µM | CP297 7.57 µM | CP305 4.78 µM | CP315 7.57 µM | CP325 8.49 µM | CP329 6.01 µM | CP335 4.78 µM | DFO2036 4.47 µM | DIV14 1.9 µM | DIV17 1.35 µM | DIV30 6.75 µM | Dd2 2.24 µM

CCN(CC)CCOC(=O)C(c1ccccc1)C1CCCCC1 (configuration not stated)
active: DIV14 5.36 µM | Dd2 11.2 µM
not listed: CP260 | CP329 | CP268 | CP291 | DIV17
inactive: all other assays above

CC(=O)OCC(=O)[C@@]1(OC(C)=O)[C@@H](C)C[C@H]2[C@@H]3C[C@H](F)C4=CC(=O)C=C[C@]4(C)[C@@]3(F)[C@@H](O)C[C@@]21C
not listed: CP265 | DIV14 | DIV17
inactive: all other assays above

Cc1c2oc3c(C)ccc(C(=O)N[C@@H]4C(=O)N[C@H](C(C)C)C(=O)N5CCC[C@H]5C(=O)N(C)CC(=O)N(C)[C@@H](C(C)C)C(=O)O[C@@H]4C)c3nc-2c(C(=O)N[C@@H]2C(=O)N[C@H](C(C)C)C(=O)N3CCC[C@H]3C(=O)N(C)CC(=O)N(C)[C@@H](C(C)C)C(=O)O[C@@H]2C)c(N)c1=O (I: T[dV]P[Sar][NMeV] / II: T[dV]P[Sar][NMeV]; ester I:1-I:C, II:1-II:C; linker I:N-II:N via Actinocin(9to1))
active: CP256 0.0079 µM | CP260 0.0035 µM | CP262 3.4 nM | CP266 0.0085 µM | CP268 0.0067 µM | CP269 0.006 µM | CP286 0.0035 µM | CP291 0.0054 µM | CP297 0.006 µM | CP305 0.0054 µM | CP315 0.0076 µM | CP325 0.0054 µM | CP329 0.006 µM | CP335 0.0019 µM | DFO2036 0.0032 µM | DIV14 0.0038 µM | DIV17 0.0054 µM | DIV30 0.0076 µM | Dd2 0.0045 µM

CN(C)C(=S)SC(=S)N(C)C
active: CP256 10 µM | CP260 10 µM | CP269 10.7 µM | CP286 11.2 µM | CP305 15.1 µM | CP325 15.1 µM | CP335 8.49 µM | DFO2036 10 µM | DIV14 13.5 µM | DIV30 12 µM | Dd2 7.08 µM
inactive: CP262 | CP266

Cc1ccc(C(=O)C(C)CN2CCCCC2)cc1 (configuration not stated)
active: CP265 10 µM
not listed: CP260 | CP269 | CP335 | DIV30 | DIV17
inactive: all other assays above

CCCCCCC[N+](CC)(CC)CCCCc1ccc(Cl)cc1
active: CP256 2.24 µM | CP260 2.24 µM | CP265 2.82 µM | CP266 2.56 µM | CP268 2.56 µM | CP269 1.61 µM | CP286 1.12 µM | CP291 1.81 µM | CP297 2.03 µM | CP305 0.572 µM | CP315 2.28 µM | CP325 2.28 µM | CP329 1.81 µM | CP335 1.81 µM | DFO2036 1.78 µM | DIV14 0.809 µM | DIV17 0.809 µM | DIV30 2.28 µM | Dd2 2 µM

CCOc1ccc2nc3cc(N)ccc3c(N)c2c1
active: CP256 4.47 µM | CP260 3.98 µM | CP265 11.2 µM | CP268 15.1 µM | CP269 9.53 µM | CP286 1.41 µM | CP291 12 µM | CP297 15.1 µM | CP305 9.53 µM | CP315 4.26 µM | CP329 15.1 µM | CP335 6.01 µM | DFO2036 5.62 µM | DIV14 7.57 µM | DIV17 15.1 µM | Dd2 2.51 µM

CCN1CCN(c2cc3c(cc2F)c(=O)c(C(=O)O)cn3C2CC2)CC1
not listed: CP260 | CP286 | CP335 | CP305
inactive: all other assays above

CN1CCC[C@@H]1c1cccnc1
not listed: CP262 | DIV14
inactive: all other assays above

Cc1ccc(O)c2ncccc12
not listed: CP260 | CP286 | CP335 | DFO2036 | Dd2 | DIV14 | DIV17
inactive: all other assays above

CN(C)CCCOc1nn(Cc2ccccc2)c2ccccc12
not listed: CP265 | CP335 | Dd2 | CP268 | CP291 | DIV14 | DIV17
inactive: all other assays above

COc1ccc(CCN2CCC(Nc3nc4ccccc4n3Cc3ccc(F)cc3)CC2)cc1
active: CP256 3.55 µM | CP260 1 µM | CP265 3.98 µM | CP268 4.78 µM | CP269 4.78 µM | CP286 2.51 µM | CP291 4.26 µM | CP297 5.36 µM | CP305 4.26 µM | CP315 12 µM | CP325 4.26 µM | CP329 9.53 µM | CP335 3.79 µM | DFO2036 3.55 µM | DIV14 4.78 µM | DIV17 4.78 µM | DIV30 13.5 µM | Dd2 8.91 µM

CCCCOc1cc(C(=O)NCCN(CC)CC)c2ccccc2n1
not listed: CP262 | CP266 | DIV14
inactive: all other assays above
